Results taken from PubChem BioAssay AID504832 (National Center for Advancing Translational Sciences (NCATS), 2011).
In all, about 310,000 compounds went through this assay and about 18,000 (5.8%) were called active. Another 22% or so got no clear call; they are omitted. This is one part of a sample in which actives are shown more often than they occur. A number with no mark means an inactive call. Calls come from the whole dose curve; as a rule, active = well fitted inhibition curve with a large enough effect; inconclusive = small, poorly fitted or top-dose-only effect, or another doubt; inactive = no such curve, though single readings can be large or run the other way.

Experiment: Primary qHTS for delayed death inhibitors of the malarial parasite plastid, 48 hour incubation
Conditions: P. falciparum luciferase growth in erythrocytes; series mostly up to 28.7 µM; activity change, negative = inhibition: at the top concentration
How it was run: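 In quantitative HTS format, infected erythrocytes bearing luciferase-reporter parasites were treated for a single generation at 37 C. Luminescence after adding detection reagent served as the growth measure.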
% is set by controls: 0 for no effect and ±100 for the full control effect; potency is the fitted concentration of half-maximal effect.

| SMILES | activity change, negative = inhibition | Potency |
| --- | --- | --- |
| COc1ccc2c(C(=O)c3ccc(C)cc3)n(CCC(N)=O)[n+]([O-])c2c1 | -1.7% | – |
| CN1C(=O)C(CC(=O)Nc2ccccc2)S/C1=N/c1nccs1 (stereo not drawn) | 41.6% | – |
| O=C(NNC(=O)C1CCCC1)c1ccc(F)cc1 | -3.7% | – |
| CN(CC(=O)O)S(=O)(=O)c1ccc2oc3ccccc3c2c1 | 1.99% | – |
| Cc1cc(=O)oc2c3c(cc(OCC(=O)NCCC(=O)N[C@@H](C)C(=O)O)c12)OC(C)(C)CC3 | 3.13% | – |
| Cc1ccc(C(=O)N/C(=C/c2cccs2)C(=O)N2CCCCC2)cc1 | 11.9% | – |
| CCOc1ccc2[nH]c(=O)c(CN(CCCO)C(C)=O)cc2c1 | 14.9% | – |
| S=C(NCc1ccc(Cl)cc1)NC12CC3CC(CC(C3)C1)C2 | – | 11.7 µM (active) |
| O=C(c1cccs1)N(Cc1cc2ccccc2[nH]c1=O)CC1CCCO1 (stereo not drawn) | -2.84% | – |
| Cc1ccc(S(=O)(=O)Cn2nnnc2CN2CCN(Cc3ccc4c(c3)OCO4)CC2)cc1 | -13.9% | – |
| O=C(C1CCN(Cc2ccc(Cl)cc2)CC1)N1CCN(Cc2ccc3c(c2)OCO3)CC1 | -25.3% | – |
| CCOC(=O)C1(CCOC)CCN(Cc2ccc(C(=O)OC)cc2)CC1 | – | 10.4 µM (active) |
| COc1ccc(N(Cc2cc3ccc(C)cc3[nH]c2=O)S(=O)(=O)c2ccccc2)cc1 | -23% | – |
| Cc1c(OC(C)C(=O)NCC2CCC(C(=O)O)CC2)ccc2c1oc(=O)c1ccccc12 (stereo not drawn) | -28% | – |
| CN(CC#CCC(c1ccccc1)c1ccccc1)C(C)(C)C | – | 9.28 µM (active) |
| O=C(Nc1cccc(Cl)c1)OCc1ccccn1 | 93% | – |
| CCC(C)c1ccc(NC(=S)N2CCCC2)cc1 (stereo not drawn) | 53.4% | – |
| c1ccc2cc(CCCc3cc4ccccc4cn3)ncc2c1 | 41.5% | – |
| Cc1cc(C(=O)N/N=C/c2ccccn2)c2ccccc2n1 | 9.17% | – |
| C=C1c2c(Cl)ccc(O)c2C(O)=C2C(=O)[C@]3(O)C(O)=C(C(N)=O)C(=O)[C@@H](N(C)C)[C@@H]3[C@@H](O)C12 (stereo partly drawn) | – | 2.33 µM (active) |
| COc1cc(Br)c(-c2sc(Nc3ccccc3)n[n+]2-c2ccccc2)cc1OC | 2.26% | – |

| SMILES | activity change, negative = inhibition | Potency |
| --- | --- | --- |
| CCCCN1C(=O)C(=O)N(CC(=O)Nc2cccc(C(C)=O)c2)C1=O | 12.2% | – |
| O=C(N/N=C/c1ccccn1)c1cccnc1 | 8.24% | – |
| O=C(Nc1cccc(OCC(=O)N2CCOCC2)c1)C1CCCCC1 | -3.36% | – |
| CCOC(=O)C1CCN(Cc2c(C(=O)N3CCOCC3)nc3c(C)cccn23)CC1 | 0.0838% | – |
| COc1cccc(S(=O)(=O)NCc2ccc(C(=O)NCc3ccccn3)cc2)c1 | -29.8% | – |
| CC(C)=CCc1c(O)c(CC=C(C)C)c2occ(-c3ccc(O)cc3)c(=O)c2c1O | – | 2.94 µM (active) |
| CCOC(=O)c1nnn(-c2nonc2-n2cccc2)c1CN1CCOCC1 | – | 7.38 µM (active) |
| CC(=O)Oc1cccc(C(=O)Nc2ccccc2NC(=O)c2cccc(OC(C)=O)c2)c1 | -11.6% | – |
| COc1ccc(-c2nc(SCC(=O)N3CCCC3)n[nH]2)cc1 | 5.23% | – |
| Cc1ccc2nc(C)c3c(c2c1)N(c1ccccc1)CC3 | – | 5.86 µM (active) |
| COc1ccc(CNC(=O)c2ccc(Br)s2)cc1OC | 62.7% | – |
| CCN(CC(=O)Nc1c(F)cccc1F)C(=O)C1CCC1 | -7.11% | – |
| COc1ccc(NS(=O)(=O)c2cc(NC(=O)/C=C/c3cc(OC)c(OC)c(OC)c3)ccc2N2CCCCC2)cc1 | – | 1.17 µM (active) |
| Cc1n[nH]c(=O)c2c(NC(=O)CSc3cc(Cl)ccc3Cl)oc(C)c12 | 10% | – |
| COc1ccc(C(=O)COC(=O)Cn2cnc3c2c(=O)n(C)c(=O)n3C)c(OC)c1 | 41.3% | – |
| O=C(Nc1cccc(-c2nnc(-c3ccccc3)o2)c1)C1CCCO1 (stereo not drawn) | -23.1% | – |
| Cc1ccc2nc3n(c(=O)c2c1)CCC3 | 8.44% | – |
| COc1ccc(N(Cc2cc3cc(OC)ccc3[nH]c2=O)S(C)(=O)=O)cc1 | 18.3% | – |
| O/N=C(\C[n+]1ccccc1)c1ccc(Br)cc1 | -29.6% [at 0.00184 µM] | – |
| Cc1ccc(S(=O)(=O)N(Cc2cc3ccccc3[nH]c2=O)CC2CCCO2)cc1 (stereo not drawn) | 4.58% | – |
| NNC(=O)c1nnn(-c2nonc2N)c1CN1CCCC1 | -0.213% | – |

| SMILES | activity change, negative = inhibition | Potency |
| --- | --- | --- |
| CC1CCN(C(=O)/C(=C\c2ccccc2F)NC(=O)c2ccccc2)CC1 | 3.13% | – |
| O=C(CCc1ccccc1)Nc1cccc(-c2nnc(-c3ccco3)o2)c1 | – | 10.4 µM (active) |
| Cc1cccc(C)c1NC(=O)CNC(=O)c1ccc2c(c1)OCCO2 | -8.84% | – |
| Cc1c(NC(=O)Nc2cccc([N+](=O)[O-])c2)c(=O)n(-c2ccccc2)n1C | 14.8% | – |
| COCCCN1C(=O)c2ccc(C(=O)OCC(=O)NCc3ccccc3OC)cc2C1=O | 10.5% | – |
| COc1cc2c(C(=O)N(C)c3cc(Cl)ccc3OC)cn(C)c(=O)c2cc1OC | 19% | – |
| COc1cc(C(=O)Nn2c(CC(C)C)nc3ccccc3c2=O)cc(OC)c1OC | 39.7% | – |
| CCOC(=O)C1(Cc2cccc(OC)c2)CCN(Cc2csc(C(C)=O)c2)CC1 | -14.8% | – |
| Cc1ccn2c(=O)nc(SCC(=O)NCc3ccc(F)cc3)nc2c1 | -12% | – |
| CCCC(=O)N1CCN(c2nnc(-c3ccc(C)cc3)c3ccccc23)CC1 | – | 4.15 µM (active) |
| CCOc1ccc2[nH]c(=O)c(CN(Cc3nnnn3CCc3ccccc3)CC3CCCO3)cc2c1 (stereo not drawn) | – | 13.1 µM (active) |
| Cc1sc(NC(=O)c2ccc3ncsc3c2)c(C(N)=O)c1C | 112% | – |
| N#Cc1ccc(C(=O)OCC(=O)NC(=O)NC2CCCCC2)cc1 | 11.7% | – |
| CCC(=O)N(CCc1ccccc1)Cc1cc2cc(C)ccc2[nH]c1=O | 83.4% | – |
| COc1ccc2[nH]c(=O)c(CN(CC3CCCO3)C(=O)Nc3ccccc3)cc2c1 (stereo not drawn) | 37% | – |
| CC(=O)Nc1ccc(S(=O)(=O)N2CCN(S(=O)(=O)c3cccs3)CC2)cc1 | -11.5% | – |
| COc1ccc(/C=C/C(=O)Nc2ccc3c(c2)OCCO3)cc1OC | 28.1% | – |
| O=C1C=C(c2ccnc3cc(Cl)ccc23)C[C@@H](c2ccc3c(c2)OCO3)C1 | – | 7.38 µM (active) |
| CC(=O)Nc1ccc(S(=O)(=O)N2CCN(CCCOc3cc(C)ccc3C)CC2)cc1 | – | 7.38 µM (active) |
| COc1ccccc1-c1sc2ccccc2c1-c1ccc(C(C)=O)cc1 | 7.12% | – |
| Cc1sc2ncnc(N3CCC(C(=O)Nc4ccc(F)cc4Cl)CC3)c2c1C | – | 11.7 µM (active) |
